Assay results published in PubChem BioAssay (EPA / NIEHS).
Inconclusive results are not listed. Active and inactive are the calls of the source. Rule for the calls, unless noted: active = hit-call score of the fitted dose curve at least 0.9, where 1 is the maximum; inactive = score below 0.9.

Key:
[1] = read-out: Collagen I, COL1A1 (gene 1277); test: BSK_MyoF_CollagenI: BioMAP Diversity Plus: MyoF Assay for Collagen I Biomarker Activity (AID 2284238); conditions: primary human lung fibroblasts
Procedure, shortened: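 Multiplexed primary human lung fibroblast system; Collagen I measured by ELISA at 24 h post-dose. Increases are referenced to DMSO.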

[2] = read-out: Collagen III, COL3A1 (gene 1281); test: BSK_MyoF_CollagenIII: BioMAP Diversity Plus: MyoF Assay for Collagen III Biomarker Activity (AID 2284239); conditions: primary human lung fibroblasts
Procedure, shortened: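 Compounds are added to primary human lung fibroblasts and left for 24 hours. Collagen III is then quantified by ELISA. Analysis takes DMSO as baseline and fits increases in signal.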

[3] = read-out: Actin alpha 1 (ACTA1), ACTA1 (gene 58); test: BSK_MyoF_ACTA1: BioMAP Diversity Plus: MyoF Assay for Actin alpha 1 (ACTA1) Biomarker Activity (AID 2284244); conditions: primary human lung fibroblasts
Procedure, shortened: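 Measured by ELISA: alpha-smooth muscle actin in human primary lung fibroblasts 24 h after dosing, with DMSO as baseline and upward signal change as the fitted direction.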

[4] = read-out: Interleukin 2 (IL2), IL2 (gene 3558); test: BSK_BT_xIL2: BioMAP Diversity Plus: BT Assay for Interleukin 2 (IL2) Biomarker Activity (AID 2284245); conditions: primary human B cells with PBMC
Procedure, shortened: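 Secreted interleukin-2 from human B cell/PBMC co-cultures, measured 24 h post-dosing by Luminex multiplex immunoassay. Upward-direction curve fitting against DMSO baseline.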

[5] = read-out: Basic fibroblast growth factor (bFGF), FGF2 (gene 2247); test: BSK_MyoF_bFGF: BioMAP Diversity Plus: MyoF Assay for Basic fibroblast growth factor (bFGF) Biomarker Activity (AID 2284246); conditions: primary human lung fibroblasts
Procedure, shortened: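 In this multiplexed cell system, lung fibroblasts (human primary) receive test chemical for 24 h before ELISA detection of bFGF; DMSO defines baseline and the analysis direction is positive.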

[6] = read-out: Collagen IV, COL4A1 (gene 1282); test: BSK_MyoF_CollagenIV: BioMAP Diversity Plus: MyoF Assay for Collagen IV Biomarker Activity (AID 2284247); conditions: primary human lung fibroblasts
Procedure, shortened: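 Activity is scored as a signal increase over DMSO in an ELISA for Collagen IV, measured on human lung fibroblasts at 24 h after chemical treatment. Cytotoxicity is checked in parallel cultures by sulforhodamine B total-protein staining.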

[7] = read-out: Plasminogen activator inhibitor-1 (PAI1), SERPINE1 (gene 5054); test: BSK_MyoF_PAI1: BioMAP Diversity Plus: MyoF Assay for Plasminogen activator inhibitor-1 (PAI1) Biomarker Activity (AID 2284256); conditions: primary human lung fibroblasts
Procedure, shortened: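 Activity reflects increased PAI-1, determined by ELISA and compared with DMSO, in human lung fibroblasts treated for 24 h.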

[8] = read-out: Interleukin-8 (IL8), CXCL8 (gene 3576); test: BSK_MyoF_IL8: BioMAP Diversity Plus: MyoF Assay for Interleukin-8 (IL8) Biomarker Activity (AID 2284261); conditions: primary human lung fibroblasts
Procedure, shortened: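 In this multiplexed primary-cell system, fibroblasts from human lung are treated with chemicals, and IL-8 is detected by ELISA at 24 h, with DMSO serving as the negative reference.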

[9] = read-out: Decorin, DCN (gene 1634); test: BSK_MyoF_Decorin: BioMAP Diversity Plus: MyoF Assay for Decorin Biomarker Activity (AID 2284265); conditions: primary human lung fibroblasts
Procedure, shortened: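 Lung fibroblast cultures, 24 h chemical exposure. Decorin by ELISA, positive fitting direction, DMSO baseline.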

[10] = CCTE_Mundy_HCI_Cortical_NOG_BPCount: CCTE's Neurite Outgrowth Assay in rat cortical cells for Branch Point Count, Mundy Lab (AID 2284237);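 note: branch points counted about two days after chemical exposure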
Procedure, shortened: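 Measured 50.33 h after dosing, this morphology endpoint uses rat primary cortical cultures labelled for betaIII-tubulin. Branch points are quantified by high-content imaging, with DMSO as negative control and baseline.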

[11] = CCTE_Mundy_HCI_hNP1_Casp3_7: CCTE's Caspase-Glo 3/7 Assay in human neuroprogenitor cells for Apoptosis, Mundy Lab (AID 2284240)
Procedure, shortened: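 Apoptosis is scored by activated caspase-3/7 luminescence in WA09-derived neural progenitor cells, measured 26.5 h after chemical dosing. Values represent gain of signal relative to DMSO vehicle.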

[12] = CCTE_Mundy_HCI_hNP1_CellTiter: CCTE's Cell Titer-Glo 2 Assay in human neuroprogenitor cells for Viability, Mundy Lab (AID 2284241; active = hit-call score of the fitted dose curve at least 0.9, where 1 is the maximum;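 note: a hit is a drop in ATP luminescence versus DMSO meaning reduced viability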)
Procedure, shortened: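 Human neural progenitor cells (hNP1, WA09-derived) were plated on poly-L-ornithine/laminin and grown 40 to 44 hours at 37 °C, 5% CO2 before chemical addition. Twenty-four hours later, ATP was measured by CellTiter-Glo luminescence; loss of signal versus DMSO indicates reduced viability.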

[13] = CCTE_Mundy_HCI_Cortical_Synap_Neur_Matur_NeuronCount: CCTE's Synaptogenesis and Neurite Maturation Assay in rat cortical cells for Neuron Count, Mundy Lab (AID 2284242; active = hit-call score of the fitted dose curve at least 0.9, where 1 is the maximum;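 note: neuron number from Hoechst nuclei and MAP2 staining by high-content imaging; hits reduce neuron count versus DMSO baseline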)
Procedure, shortened: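 Imaging-based neuron count in rat cortical cultures after chemical exposure from DIV 7 to DIV 12, with AraC added at DIV 5. Activity is fitted relative to DMSO.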

[14] = read-out: Interleukin 17F (IL17F), IL17F (gene 112744); test: BSK_BT_xIL17F: BioMAP Diversity Plus: BT Assay for Interleukin 17F (IL17F) Biomarker Activity (AID 2284243); conditions: primary human B cells with PBMC
Procedure, shortened: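 Measures secreted IL-17F from a human B cell plus PBMC co-culture at 24 h post-dose by Luminex xMAP, with DMSO defining baseline activity.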

[15] = BSK_MyoF_SRB: Viability Assessment in the BioMAP Diversity Plus: MyoF Assay (AID 2284267); conditions: primary human lung fibroblasts;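 note: total protein by SRB absorbance in parallel cultures as cytotoxicity measure; cells assessed 24 h after compound addition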
Procedure, shortened: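 Cytotoxicity in primary human lung fibroblasts is gauged by SRB total-protein staining 24 h after dosing, with DMSO as the negative control.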

Measured: AC50

Cc1cccc(OP(=O)(Oc2cccc(C)c2)Oc2cccc(C)c2)c1
active: [6] 0.0382 µM | [7] 0.016 µM
inactive: [1] | [2] | [3] | [4] | [5] | [8] | [9]

Cc1ccccc1OP(=O)(Oc1ccccc1)Oc1ccccc1
active: [1] 36.9 µM | [2] 28.2 µM | [3] 20 µM | [7] 13.5 µM | [8] 0.731 µM | [9] 2.3 µM
inactive: [4] | [5] | [6]

O=S(=O)(c1ccc(Cl)cc1)c1cc(Cl)c(Cl)cc1Cl
active: [4] 20 µM
inactive: [1] | [2] | [3] | [5] | [6] | [7] | [8] | [9]

Cc1ccccc1OP(=O)(Oc1ccccc1C)Oc1ccccc1C
active: [10] 18 µM | [1] 9.92 µM | [2] 10 µM | [11] 10.8 µM | [12] 18.3 µM | [13] 2.83 µM | [3] 9.16 µM | [4] 20 µM | [5] 33.3 µM | [6] 20 µM | [7] 11.9 µM | [8] 5.42 µM | [9] 20 µM

C[C@]12CC[C@@H](O)C[C@@H]1CC[C@@H]1[C@@H]2CC[C@]2(C)C(=O)CC[C@@H]12
not listed: [10] | [11] | [12] | [13] | [15]
inactive: all other assays above

O=C(O)COc1cc(Cl)c(Cl)cc1Cl
not listed: [10] | [11] | [12] | [13] | [15]
inactive: all other assays above

Cc1ccc2nc3sc(=O)sc3nc2c1
active: [8] 3.31 µM | [9] 5 µM
not listed: [10] | [11] | [12] | [13] | [15]
inactive: all other assays above

CC(C)(C)c1cc([N+](=O)[O-])cc(C(C)(C)C)c1O
active: [2] 0.0556 µM | [4] 20 µM | [6] 0.396 µM | [7] 0.016 µM
inactive: [1] | [3] | [5] | [8] | [9]

NC(=O)CCl
active: [4] 20 µM
not listed: [10] | [11] | [12] | [13] | [14]
inactive: all other assays above

Cc1c([N+](=O)[O-])c(C)c([N+](=O)[O-])c(C(C)(C)C)c1[N+](=O)[O-]
active: [1] 32.1 µM | [3] 33 µM
inactive: [2] | [4] | [5] | [6] | [7] | [8] | [9]

CC(C)=CC1C(C(=O)OCc2cccc(Oc3ccccc3)c2)C1(C)C (stereo unspecified)
active: [4] 20 µM
inactive: [1] | [2] | [3] | [5] | [6] | [7] | [8] | [9]

O=C(CCl)NCO
active: [8] 3.97 µM
not listed: [10] | [11] | [12] | [13] | [14]
inactive: all other assays above

Cc1cc(Cl)ccc1N
not listed: [10] | [11] | [12] | [13] | [14] | [15]
inactive: all other assays above

Nc1ccc(N)cc1
not listed: [10] | [11] | [12] | [13] | [14]
inactive: all other assays above

CCC(C)(C#N)N=NC(C)(C#N)CC (stereo unspecified)
not listed: [10] | [11] | [12] | [13] | [14] | [15]
inactive: all other assays above

C=CC(Cl)CCl (stereo unspecified)
active: [1] 0.0855 µM | [6] 0.0311 µM | [7] 0.806 µM
inactive: [2] | [3] | [4] | [5] | [8] | [9]

Oc1cccc(-c2ccccc2)c1
active: [1] 20 µM | [2] 31.3 µM | [3] 33.6 µM
inactive: [4] | [5] | [6] | [7] | [8] | [9]

CCOC(=O)CC(=O)CCl
active: [4] 20 µM
inactive: [1] | [2] | [3] | [5] | [6] | [7] | [8] | [9]

N#CCCC(Br)(C#N)CBr (stereo unspecified)
active: [1] 25.7 µM | [2] 24.8 µM | [3] 12 µM | [4] 11 µM | [5] 25 µM | [6] 0.914 µM | [7] 26.4 µM
inactive: [8] | [9]
